Measured values from PubChem BioAssay (NCATS).
Inconclusive results are not listed. The source made the active and inactive calls. Calls come from the whole dose curve; as a rule, active = well fitted curve in the direction sought with a large enough effect; inconclusive = small, poorly fitted or top-dose-only effect, or another doubt; inactive = no such curve, though single readings can be large; an effect the other way counts as inactive or inconclusive.

Assays:
MCC-13 = experiment: qHTS assay to identify novel small-molecules to repurpose for Merkel cell carcinoma treatment (AID 1296009); conditions: MCC and control cell lines, CellTiter-Glo viability, 72 h; series mostly up to 46 µM; note: nearly all actives have a fitted effect of over 60% in size
Method in brief: (§1)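 Cells were incubated with compound for 72 hr at 37 degree celsius before CellTiter-Glo addition. Luminescence was normalized with no-cell wells as full cytotoxicity and DMSO as baseline.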

MCC-26 = experiment: as above; conditions: MCC and control cell lines, CellTiter-Glo viability, 72 h; series mostly up to 46 µM
Method in brief: as §1

MKL-1 = experiment: as above; conditions: MCC and control cell lines, CellTiter-Glo viability, 72 h; series mostly up to 46 µM
Method in brief: as §1

MKL-2 = experiment: as above; conditions: MCC and control cell lines, CellTiter-Glo viability, 72 h; series mostly up to 46 µM
Method in brief: as §1

UISO = experiment: as above; conditions: MCC and control cell lines, CellTiter-Glo viability, 72 h; series mostly up to 46 µM
Method in brief: as §1

WaGa = experiment: as above; conditions: MCC and control cell lines, CellTiter-Glo viability, 72 h; series mostly up to 46 µM
Method in brief: as §1

C33A = experiment: Primary qHTS to identify gynecologic anti-cancer compounds using libraries of approved drugs and bioactive compounds (AID 1345084); conditions: Gynecologic cancer cell panel viability, ATPlite luminescence, 48 h; series mostly up to 57.5 µM; note: nearly all actives have a fitted effect of over 55% in size
Method in brief: (§2)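 Five-concentration response, 48 h; readout is ATP-driven luciferase luminescence.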

CAOV3 = experiment: as above; conditions: Gynecologic cancer cell panel viability, ATPlite luminescence, 48 h; series mostly up to 57.5 µM
Method in brief: as §2

CASKI = experiment: as above; conditions: Gynecologic cancer cell panel viability, ATPlite luminescence, 48 h; series mostly up to 57.5 µM
Method in brief: as §2

Es-2 = experiment: as above; conditions: Gynecologic cancer cell panel viability, ATPlite luminescence, 48 h; series mostly up to 57.5 µM
Method in brief: as §2

HeLa = experiment: as above; conditions: Gynecologic cancer cell panel viability, ATPlite luminescence, 48 h; series mostly up to 57.5 µM
Method in brief: as §2

Hek293T = experiment: as above; conditions: Gynecologic cancer cell panel viability, ATPlite luminescence, 48 h, control line for the selectivity index; series mostly up to 57.5 µM
Method in brief: as §2

JEG-3 = experiment: as above; conditions: Gynecologic cancer cell panel viability, ATPlite luminescence, 48 h; series mostly up to 57.5 µM
Method in brief: as §2

OV90 = experiment: as above; conditions: Gynecologic cancer cell panel viability, ATPlite luminescence, 48 h; series mostly up to 57.5 µM
Method in brief: as §2

PA-1 = experiment: as above; conditions: Gynecologic cancer cell panel viability, ATPlite luminescence, 48 h; series mostly up to 57.5 µM
Method in brief: as §2

SKOV3 = experiment: as above; conditions: Gynecologic cancer cell panel viability, ATPlite luminescence, 48 h; series mostly up to 57.5 µM
Method in brief: as §2

Tov-21-G = experiment: as above; conditions: Gynecologic cancer cell panel viability, ATPlite luminescence, 48 h; series mostly up to 57.5 µM
Method in brief: as §2

Tov112D = experiment: as above; conditions: Gynecologic cancer cell panel viability, ATPlite luminescence, 48 h; series mostly up to 57.5 µM
Method in brief: as §2

Measured: Potency

CC(=O)N(c1onc(C)c1C)S(=O)(=O)c1ccc(N)cc1
inactive: all assays above

CCN1CCN(C(=O)N[C@@H](C(=O)N[C@@H]2C(=O)N3[C@@H]2SC(C)(C)[C@H]3C(=O)O)c2ccccc2)C(=O)C1=O
inactive: all assays above

CC(C)C[C@@H]1[C@H](c2ccccc2)OC(=O)N1CCCN1CCCCCC1
inactive: all assays above

Cc1c(C)c2c(c(C)c1OC(=O)CCC(=O)OCCO)CC[C@@](C)(CCC[C@H](C)CCC[C@H](C)CCCC(C)C)O2
inactive: MCC-13 | MCC-26 | MKL-1 | MKL-2 | UISO | WaGa

O=C(O)[C@@H](O)[C@H](O)[C@H](O)[C@@H](O)C(=O)O
inactive: all assays above

COc1cc(C(=O)NC2CCCNC2)cc(OC)c1OC (stereo not given)
inactive: all assays above

CCOC(=O)c1ccc(OCCN2C[C@H](O)[C@@H](O)[C@H](O)[C@H]2CO)cc1
inactive: all assays above

O=C(O)c1[nH]n(-c2ccc(S(=O)(=O)O)cc2)c(=O)c1N=Nc1ccc(S(=O)(=O)O)cc1
inactive: all assays above

CN(C(=O)C(Cl)Cl)c1ccc(OC(=O)c2ccco2)cc1
inactive: all assays above

C/C(=N/NC(=O)c1ccncc1)C(=O)O
inactive: all assays above

CC(=O)Nc1c(I)c(NC(C)=O)c(I)c(C(=O)O)c1I
inactive: all assays above

CCc1cccc2c(CCO)c[nH]c12
inactive: all assays above

CC(C)OP(=O)(CP(=O)(OC(C)C)OC(C)C)OC(C)C
inactive: all assays above

CCO[C@H](Cc1ccc(OCCc2ccc(OS(C)(=O)=O)cc2)cc1)C(=O)O
inactive: all assays above

COCCc1ccc(OCC2CO2)cc1 (stereo not given)
inactive: all assays above

CSc1ccc(/C=C2/C(C)=C(CC(=O)O)c3cc(F)ccc32)cc1
inactive: all assays above

CC(C)(C)c1cc(C=O)cc(C(C)(C)C)c1O
inactive: all assays above

CN(CC1(C)CCCO1)S(=O)(=O)c1ccc(Cl)c(S(N)(=O)=O)c1 (stereo not given)
inactive: all assays above

CCCc1ccc(OCC(=O)N2CCN(C(=O)COc3ccc(CCC)cc3OC)CC2)c(OC)c1
inactive: all assays above

CCc1cc(S(=O)(=O)O)c2cc(C(C)C)cccc1-2
inactive: all assays above

CC(C)C(=O)Nc1cccc(C(F)(F)F)c1
inactive: all assays above

CCCCCCCCCCCCCCCCCCN(C)C
inactive: all assays above

C[C@@H]1CCC[C@H](C)N1CCCC(O)(c1ccccc1)c1ccccn1 (stereo not given in full)
inactive: all assays above

COc1ccccc1N1CCN(CC(O)COc2cc(OC)c(OC)c(OC)c2)CC1 (stereo not given)
inactive: all assays above

N[C@@H](Cc1cc(I)c(O)c(I)c1)C(=O)O
inactive: all assays above

Cc1cccc(OCC(O)CNC(C)(C)C)c1C (stereo not given)
inactive: all assays above

N#Cc1cc(NC(=O)C(=O)O)c(Cl)c(NC(=O)C(=O)O)c1
inactive: all assays above

CC(=O)O[C@H]1CC[C@@]2(C)C(=CC[C@@H]3[C@@H]2CC[C@]2(C)C(C(C)=O)=CC[C@@H]32)C1
inactive: all assays above

Cc1ncc(CO)c(CO)c1O
inactive: all assays above
